{"source": "the supplement of paper PMC12645437", "about": "“Orthogonal IMiD-Degron Pairs Induce Selective Protein Degradation in Cells” (ACS Chemical Biology, 2025)", "molecular_target": "T1, CRBN, Q96SW2", "T1 chain": "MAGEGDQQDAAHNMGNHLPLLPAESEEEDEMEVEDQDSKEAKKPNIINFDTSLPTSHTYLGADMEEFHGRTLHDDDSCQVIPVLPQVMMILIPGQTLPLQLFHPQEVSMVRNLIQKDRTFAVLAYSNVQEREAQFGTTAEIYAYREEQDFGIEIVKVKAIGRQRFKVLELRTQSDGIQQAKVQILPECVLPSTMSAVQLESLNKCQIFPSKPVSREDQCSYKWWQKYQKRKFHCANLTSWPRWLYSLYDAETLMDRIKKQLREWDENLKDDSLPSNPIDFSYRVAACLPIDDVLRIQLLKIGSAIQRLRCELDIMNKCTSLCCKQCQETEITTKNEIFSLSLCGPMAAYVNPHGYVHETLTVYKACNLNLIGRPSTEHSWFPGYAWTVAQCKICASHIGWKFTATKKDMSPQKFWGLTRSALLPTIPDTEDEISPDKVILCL", "experiment": "log2 fold change of degron read counts, EGFP-low vs EGFP+ sorted cells (limma voom), compound-induced degradation; higher = more compound-induced degradation of the degron-EGFP fusion; degrons are variants of IKZF1/3 zinc finger 2; compound dose not given here", "settings": "Jurkat, 18 h", "key": {"[1]": {"settings": "compound: compound 19 (5-tert-butyl-thalidomide)"}, "[2]": {"settings": "compound: compound 22 (5-morpholino-thalidomide)"}, "[3]": {"settings": "compound: compound 33 (diphenyl IMiD analogue)"}}, "note": "Over roughly 8,300 sequences, “log2 fold change of degron read counts, EGFP-low vs EGFP+ sorted cells (limma voom), compound-induced degradation” has its median near -1.1; the highest 2% begin near 3.2. The full list was thinned out, with the highest values kept by preference.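 Note: pooled lentiviral library of zinc finger degron-EGFP fusions in mCherry-positive Jurkat cells, FACS-sorted after compound exposure, with degron abundance counted by next-generation sequencing.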", "data": [{"sequence": "FWCNQCGHQFTQKGNLLRHIKL", "note": "[46F_47W_49N_50Q_52G_53H_54Q_55F_67L_, Q9UKT9]", "values": [{"measurement": "log2 fold change of degron read counts", "setting": "[1]", "value": -2.03}, {"measurement": "log2 fold change of degron read counts", "setting": "[2]", "value": -2.39}, {"measurement": "log2 fold change of degron read counts", "setting": "[3]", "value": -2.26}, {"measurement": "log2 fold change of degron read counts", "setting": "compound: thalidomide", "value": -1.81}]}, {"sequence": "FTCNICGAIFTQKGNLLRHIKL", "note": "[46F_47T_49N_50I_52G_53A_54I_55F_67L_, Q9UKT9]", "values": [{"measurement": "log2 fold change of degron read counts", "setting": "[1]", "value": -1}, {"measurement": "log2 fold change of degron read counts", "setting": "[2]", "value": 0.0209}, {"measurement": "log2 fold change of degron read counts", "setting": "[3]", "value": 0.936}, {"measurement": "log2 fold change of degron read counts", "setting": "compound: thalidomide", "value": 1.06}]}, {"sequence": "FHCDICGANFTQKGNLLRHIKL", "note": "[46F_47H_49D_50I_52G_53A_54N_55F_67L_, Q9UKT9]", "values": [{"measurement": "log2 fold change of degron read counts", "setting": "[1]", "value": -0.867}, {"measurement": "log2 fold change of degron read counts", "setting": "[2]", "value": -0.624}, {"measurement": "log2 fold change of degron read counts", "setting": "[3]", "value": -1.82}, {"measurement": "log2 fold change of degron read counts", "setting": "compound: thalidomide", "value": -2.82}]}, {"sequence": "FECDICGANFTQKGNLLRHIKL", "note": "[46F_47E_49D_50I_52G_53A_54N_55F_67L_, Q9UKT9]", "values": [{"measurement": "log2 fold change of degron read counts", "setting": "[1]", "value": -1.28}, {"measurement": "log2 fold change of degron read counts", "setting": "[2]", "value": -2.43}, {"measurement": "log2 fold change of degron read counts", "setting": "[3]", "value": 0.537}, {"measurement": "log2 fold change of degron read counts", "setting": "compound: thalidomide", "value": 0.012}]}, {"sequence": "FLCDICGANFTQKGNLLRHIKL", "note": "[46F_47L_49D_50I_52G_53A_54N_55F_67L_, Q9UKT9]", "values": [{"measurement": "log2 fold change of degron read counts", "setting": "[1]", "value": -1.24}, {"measurement": "log2 fold change of degron read counts", "setting": "[2]", "value": -1.68}, {"measurement": "log2 fold change of degron read counts", "setting": "[3]", "value": 0.196}, {"measurement": "log2 fold change of degron read counts", "setting": "compound: thalidomide", "value": -0.528}]}, {"sequence": "FWCDICGANFTQKGNLLRHIKL", "note": "[46F_47W_49D_50I_52G_53A_54N_55F_67L_, Q9UKT9]", "values": [{"measurement": "log2 fold change of degron read counts", "setting": "[1]", "value": 2.81}, {"measurement": "log2 fold change of degron read counts", "setting": "[2]", "value": 3.71}, {"measurement": "log2 fold change of degron read counts", "setting": "[3]", "value": 1.34}, {"measurement": "log2 fold change of degron read counts", "setting": "compound: thalidomide", "value": 0.139}]}, {"sequence": "FYCDICGANFTQKGNLLRHIKL", "note": "[46F_47Y_49D_50I_52G_53A_54N_55F_67L_, Q9UKT9]", "values": [{"measurement": "log2 fold change of degron read counts", "setting": "[1]", "value": 2.78}, {"measurement": "log2 fold change of degron read counts", "setting": "[2]", "value": 3.42}, {"measurement": "log2 fold change of degron read counts", "setting": "[3]", "value": 1.2}, {"measurement": "log2 fold change of degron read counts", "setting": "compound: thalidomide", "value": -0.676}]}, {"sequence": "FCCDICGANFTQKGNLLRHIKL", "note": "[46F_47C_49D_50I_52G_53A_54N_55F_67L_, Q9UKT9]", "values": [{"measurement": "log2 fold change of degron read counts", "setting": "[1]", "value": 0.761}, {"measurement": "log2 fold change of degron read counts", "setting": "[2]", "value": 0.588}, {"measurement": "log2 fold change of degron read counts", "setting": "[3]", "value": 0.858}, {"measurement": "log2 fold change of degron read counts", "setting": "compound: thalidomide", "value": -0.326}]}]}
